# Source: PMC7862700, “An all-to-all approach to the identification of sequence-specific readers for epigenetic DNA modifications on cytosine”
# Assays:
# Assay in all cases: DAPPL (digital affinity profiling via proximity ligation, sequencing); 10 mM Tris-HCl pH 7.5, 50 mM NaCl, 1 mM DTT, 4% glycerol, room temperature, 30 min; GST-TFs on glutathione beads, 16-mer random dsDNA library, 0.1% formaldehyde crosslink after washing; high values mean tight binding
# FLI1 = biological target: T1, FLI1 (Homo sapiens, UniProt Q01543 1-452); conditions: protein: recombinant; tags: N-terminal GST; dsDNA, one strand shown
# T1 sequence: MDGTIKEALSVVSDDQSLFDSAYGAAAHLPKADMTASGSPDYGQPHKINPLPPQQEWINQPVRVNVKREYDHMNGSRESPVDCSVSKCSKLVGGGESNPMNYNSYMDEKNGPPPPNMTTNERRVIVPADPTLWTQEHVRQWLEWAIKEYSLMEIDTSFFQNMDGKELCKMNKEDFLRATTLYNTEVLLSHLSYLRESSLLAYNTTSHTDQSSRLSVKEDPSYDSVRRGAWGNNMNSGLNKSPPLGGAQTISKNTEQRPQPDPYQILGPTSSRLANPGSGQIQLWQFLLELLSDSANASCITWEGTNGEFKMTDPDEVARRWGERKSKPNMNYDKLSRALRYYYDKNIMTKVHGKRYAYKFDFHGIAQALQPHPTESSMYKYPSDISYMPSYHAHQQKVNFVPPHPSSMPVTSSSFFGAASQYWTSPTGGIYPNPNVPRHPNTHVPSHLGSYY
# How it was run: (§1)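 Beads coated with glutathione captured GST-fused human transcription factors that had been expressed in yeast, and the factors were then given DNA barcodes and pooled with a tag-only sample. The pools were incubated with 200 nmole of a random double-stranded 16-mer DNA library in Tris/NaCl/DTT/glycerol buffer for 30 min at room temperature, washed, crosslinked with 0.1% formaldehyde and proximity-ligated with BsaI/T4 ligase at 37 °C for 1 h. PCR amplification and Illumina NextSeq500 sequencing came last. Binding signal is each hexamer's read frequency for a factor divided by its frequency for the tag-only sample.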
# ELK1 = biological target: T2, ELK1 (Homo sapiens, UniProt P19419 1-428); conditions: protein: recombinant; tags: N-terminal GST; dsDNA, one strand shown
# T2 sequence: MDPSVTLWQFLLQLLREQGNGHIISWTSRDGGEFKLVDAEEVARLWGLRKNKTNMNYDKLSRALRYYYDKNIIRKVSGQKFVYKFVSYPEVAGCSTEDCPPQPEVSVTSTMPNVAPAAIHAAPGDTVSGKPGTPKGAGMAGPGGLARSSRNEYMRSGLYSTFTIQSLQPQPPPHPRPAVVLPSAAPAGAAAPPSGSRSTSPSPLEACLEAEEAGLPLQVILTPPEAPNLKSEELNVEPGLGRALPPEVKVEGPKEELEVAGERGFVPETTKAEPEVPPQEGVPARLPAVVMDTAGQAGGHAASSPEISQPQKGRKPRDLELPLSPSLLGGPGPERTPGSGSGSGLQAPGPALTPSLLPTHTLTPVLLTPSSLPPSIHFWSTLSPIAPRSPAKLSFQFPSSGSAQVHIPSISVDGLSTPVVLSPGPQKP
# How it was run: as §1
# GABPA = biological target: T3, GABPA (Homo sapiens, UniProt Q06546 1-454); conditions: protein: recombinant; tags: N-terminal GST; dsDNA, one strand shown
# T3 sequence: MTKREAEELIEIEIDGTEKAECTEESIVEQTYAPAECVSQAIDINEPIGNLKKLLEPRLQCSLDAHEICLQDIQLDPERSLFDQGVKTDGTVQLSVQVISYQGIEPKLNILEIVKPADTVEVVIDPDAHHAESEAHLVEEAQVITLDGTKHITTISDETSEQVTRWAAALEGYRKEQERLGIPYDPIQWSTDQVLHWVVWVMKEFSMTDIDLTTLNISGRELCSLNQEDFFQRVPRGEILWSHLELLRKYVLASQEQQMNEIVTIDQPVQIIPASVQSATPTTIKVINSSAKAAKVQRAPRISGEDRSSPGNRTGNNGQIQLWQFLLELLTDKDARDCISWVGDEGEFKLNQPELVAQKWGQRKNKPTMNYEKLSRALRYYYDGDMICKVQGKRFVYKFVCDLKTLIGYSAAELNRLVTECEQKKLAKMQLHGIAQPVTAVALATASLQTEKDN
# How it was run: as §1
# ERG = biological target: T4, ERG (Homo sapiens, UniProt P11308 1-479); conditions: protein: recombinant; tags: N-terminal GST; dsDNA, one strand shown
# T4 sequence: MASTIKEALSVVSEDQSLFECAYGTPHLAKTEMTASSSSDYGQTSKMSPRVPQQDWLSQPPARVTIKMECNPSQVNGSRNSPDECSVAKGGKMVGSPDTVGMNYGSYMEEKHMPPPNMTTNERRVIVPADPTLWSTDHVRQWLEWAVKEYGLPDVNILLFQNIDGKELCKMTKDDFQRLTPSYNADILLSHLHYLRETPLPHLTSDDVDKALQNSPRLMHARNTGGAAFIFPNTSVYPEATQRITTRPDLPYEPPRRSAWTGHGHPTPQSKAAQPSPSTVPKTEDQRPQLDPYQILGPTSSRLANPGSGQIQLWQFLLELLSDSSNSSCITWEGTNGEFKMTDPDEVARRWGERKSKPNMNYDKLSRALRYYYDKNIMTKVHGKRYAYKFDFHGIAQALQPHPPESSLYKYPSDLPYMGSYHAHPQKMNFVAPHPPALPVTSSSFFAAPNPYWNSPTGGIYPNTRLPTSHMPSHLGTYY
# How it was run: as §1
# ELF1 = ELF1 (Homo sapiens, UniProt P32519 1-619); conditions: protein: recombinant; tags: N-terminal GST; dsDNA, one strand shown
# How it was run: as §1
# EHF = biological target: T5, EHF (Homo sapiens, UniProt Q9NZC4 1-300); conditions: protein: recombinant; tags: N-terminal GST; dsDNA, one strand shown
# T5 sequence: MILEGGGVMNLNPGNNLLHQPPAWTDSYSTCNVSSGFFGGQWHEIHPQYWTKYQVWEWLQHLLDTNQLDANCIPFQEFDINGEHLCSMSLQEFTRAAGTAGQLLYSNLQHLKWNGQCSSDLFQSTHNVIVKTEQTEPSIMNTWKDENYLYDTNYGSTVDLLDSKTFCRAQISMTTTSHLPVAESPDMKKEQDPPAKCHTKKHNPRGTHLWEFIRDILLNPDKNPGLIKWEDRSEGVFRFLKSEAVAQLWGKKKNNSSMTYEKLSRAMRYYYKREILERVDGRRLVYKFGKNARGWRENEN
# How it was run: as §1
# SPI1 = SPI1 (Homo sapiens, UniProt P17947 1-270); conditions: protein: recombinant; tags: N-terminal GST; dsDNA, one strand shown
# How it was run: as §1
# SPIB = SPIB (Homo sapiens, UniProt Q01892 1-262); conditions: protein: recombinant; tags: N-terminal GST; dsDNA, one strand shown
# How it was run: as §1
# ELK3 = biological target: T6, ELK3 (Homo sapiens, UniProt P41970 1-407); conditions: protein: recombinant; tags: N-terminal GST; dsDNA, one strand shown
# T6 sequence: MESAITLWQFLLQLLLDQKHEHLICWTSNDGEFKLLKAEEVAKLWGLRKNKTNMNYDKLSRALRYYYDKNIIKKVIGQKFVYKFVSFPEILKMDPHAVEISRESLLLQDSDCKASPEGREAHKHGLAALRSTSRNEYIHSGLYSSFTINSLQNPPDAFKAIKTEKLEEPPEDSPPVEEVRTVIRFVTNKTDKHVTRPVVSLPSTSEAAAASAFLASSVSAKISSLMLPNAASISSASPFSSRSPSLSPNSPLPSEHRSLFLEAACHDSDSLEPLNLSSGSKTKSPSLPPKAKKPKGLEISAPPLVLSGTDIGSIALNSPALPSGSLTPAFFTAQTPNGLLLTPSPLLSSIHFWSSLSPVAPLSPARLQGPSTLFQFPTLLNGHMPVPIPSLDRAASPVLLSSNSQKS
# How it was run: as §1
# FEV = biological target: T7, FEV (Homo sapiens, UniProt Q99581 1-238); conditions: protein: recombinant; tags: N-terminal GST; dsDNA, one strand shown
# T7 sequence: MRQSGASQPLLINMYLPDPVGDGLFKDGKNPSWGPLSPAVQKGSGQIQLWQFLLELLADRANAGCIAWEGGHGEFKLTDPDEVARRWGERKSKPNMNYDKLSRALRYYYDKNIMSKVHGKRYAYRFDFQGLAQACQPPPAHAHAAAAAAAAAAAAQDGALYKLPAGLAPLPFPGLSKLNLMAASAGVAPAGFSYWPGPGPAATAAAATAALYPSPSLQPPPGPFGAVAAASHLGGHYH
# How it was run: as §1
# ETV5 = ETV5 (Homo sapiens, UniProt P41161 1-510); conditions: protein: recombinant; tags: N-terminal GST; dsDNA, one strand shown
# How it was run: as §1
# HSF1 = HSF1 (Homo sapiens, UniProt Q00613 1-529); conditions: protein: recombinant; tags: N-terminal GST; chain copies: 3; dsDNA, one strand shown
# How it was run: as §1
# SPIC = biological target: T8, SPIC (Homo sapiens, UniProt Q8N5J4 1-248); conditions: protein: recombinant; tags: N-terminal GST; dsDNA, one strand shown
# T8 sequence: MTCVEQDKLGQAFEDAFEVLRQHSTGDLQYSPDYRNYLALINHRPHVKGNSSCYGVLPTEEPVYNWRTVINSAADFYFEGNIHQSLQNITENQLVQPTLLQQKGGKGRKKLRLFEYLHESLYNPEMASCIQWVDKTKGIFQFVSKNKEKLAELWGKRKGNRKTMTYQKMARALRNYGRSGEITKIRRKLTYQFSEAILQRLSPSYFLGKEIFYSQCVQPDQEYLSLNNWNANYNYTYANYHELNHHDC
# How it was run: as §1
# ELF4 = ELF4 (Homo sapiens, UniProt Q99607 1-663); conditions: protein: recombinant; tags: N-terminal GST; dsDNA, one strand shown
# How it was run: as §1
# ELK4 = biological target: T9, ELK4 (Homo sapiens, UniProt P28324-2 1-405); conditions: protein: recombinant; tags: N-terminal GST; dsDNA, one strand shown
# T9 sequence: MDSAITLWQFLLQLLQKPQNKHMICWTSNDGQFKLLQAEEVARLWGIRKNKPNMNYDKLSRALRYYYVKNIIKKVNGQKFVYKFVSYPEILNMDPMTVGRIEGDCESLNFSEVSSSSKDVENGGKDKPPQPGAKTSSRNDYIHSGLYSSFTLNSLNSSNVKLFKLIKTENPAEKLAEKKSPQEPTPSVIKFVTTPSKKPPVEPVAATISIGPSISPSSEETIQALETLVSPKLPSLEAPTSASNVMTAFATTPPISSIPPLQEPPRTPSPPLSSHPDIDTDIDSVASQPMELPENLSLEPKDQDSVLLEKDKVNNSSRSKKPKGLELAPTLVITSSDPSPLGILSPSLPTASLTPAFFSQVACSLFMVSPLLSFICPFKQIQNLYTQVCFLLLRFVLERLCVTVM
# How it was run: as §1
# ETV2 = biological target: T10, ETV2 (Homo sapiens, UniProt O00321 1-342); conditions: protein: recombinant; tags: N-terminal GST; dsDNA, one strand shown
# T10 sequence: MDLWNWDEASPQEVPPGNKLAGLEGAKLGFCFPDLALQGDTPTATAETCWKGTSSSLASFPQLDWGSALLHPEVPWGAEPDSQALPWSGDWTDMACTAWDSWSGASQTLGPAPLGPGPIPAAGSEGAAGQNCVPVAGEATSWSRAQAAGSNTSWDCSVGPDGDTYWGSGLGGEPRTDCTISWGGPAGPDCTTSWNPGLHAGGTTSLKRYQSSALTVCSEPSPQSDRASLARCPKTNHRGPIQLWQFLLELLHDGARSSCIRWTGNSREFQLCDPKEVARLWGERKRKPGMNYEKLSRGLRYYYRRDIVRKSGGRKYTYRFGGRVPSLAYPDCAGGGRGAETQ
# How it was run: as §1
# ELF3 = biological target: T11, ELF3 (Homo sapiens, UniProt P78545 1-371); conditions: protein: recombinant; tags: N-terminal GST; dsDNA, one strand shown
# T11 sequence: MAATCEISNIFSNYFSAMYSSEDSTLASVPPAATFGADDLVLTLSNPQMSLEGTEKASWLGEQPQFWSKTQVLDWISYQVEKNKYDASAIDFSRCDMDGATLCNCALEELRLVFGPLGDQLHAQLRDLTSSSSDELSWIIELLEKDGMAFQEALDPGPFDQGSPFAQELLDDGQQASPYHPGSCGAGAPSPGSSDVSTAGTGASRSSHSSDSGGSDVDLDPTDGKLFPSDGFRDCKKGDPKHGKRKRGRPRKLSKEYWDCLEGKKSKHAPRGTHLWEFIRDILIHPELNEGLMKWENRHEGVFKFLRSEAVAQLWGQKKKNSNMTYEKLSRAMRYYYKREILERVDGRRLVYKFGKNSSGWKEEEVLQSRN
# How it was run: as §1
# CRX = CRX (Homo sapiens, UniProt O43186 1-299); conditions: protein: recombinant; tags: N-terminal GST; dsDNA, one strand shown
# How it was run: as §1
# ETV1 = ETV1 (Homo sapiens, UniProt P50549 1-477); conditions: protein: recombinant; tags: N-terminal GST; dsDNA, one strand shown
# How it was run: as §1
# Chain of SPIB (Q01892 whole entry): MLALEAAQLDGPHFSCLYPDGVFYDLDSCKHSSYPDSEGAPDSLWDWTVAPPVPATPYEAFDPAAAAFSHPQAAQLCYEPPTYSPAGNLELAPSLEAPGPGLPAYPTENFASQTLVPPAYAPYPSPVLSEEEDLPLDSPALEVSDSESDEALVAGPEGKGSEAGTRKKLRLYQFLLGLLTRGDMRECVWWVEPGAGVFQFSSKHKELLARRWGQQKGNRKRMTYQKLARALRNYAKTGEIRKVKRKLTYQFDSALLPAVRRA
# Chain of ETV1 (P50549 whole entry): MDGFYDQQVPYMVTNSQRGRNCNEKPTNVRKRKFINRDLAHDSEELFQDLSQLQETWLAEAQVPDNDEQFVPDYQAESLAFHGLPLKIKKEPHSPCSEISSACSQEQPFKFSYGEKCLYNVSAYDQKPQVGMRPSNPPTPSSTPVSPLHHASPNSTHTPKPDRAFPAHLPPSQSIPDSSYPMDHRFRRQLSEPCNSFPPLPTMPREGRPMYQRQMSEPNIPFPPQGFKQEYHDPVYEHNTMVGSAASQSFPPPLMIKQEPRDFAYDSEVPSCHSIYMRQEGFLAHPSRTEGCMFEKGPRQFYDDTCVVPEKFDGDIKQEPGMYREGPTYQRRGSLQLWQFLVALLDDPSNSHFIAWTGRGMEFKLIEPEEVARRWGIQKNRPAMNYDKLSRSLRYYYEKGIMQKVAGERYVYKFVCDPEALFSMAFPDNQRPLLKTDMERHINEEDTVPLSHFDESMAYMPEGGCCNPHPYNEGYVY
# Chain of ETV5 (P41161 whole entry): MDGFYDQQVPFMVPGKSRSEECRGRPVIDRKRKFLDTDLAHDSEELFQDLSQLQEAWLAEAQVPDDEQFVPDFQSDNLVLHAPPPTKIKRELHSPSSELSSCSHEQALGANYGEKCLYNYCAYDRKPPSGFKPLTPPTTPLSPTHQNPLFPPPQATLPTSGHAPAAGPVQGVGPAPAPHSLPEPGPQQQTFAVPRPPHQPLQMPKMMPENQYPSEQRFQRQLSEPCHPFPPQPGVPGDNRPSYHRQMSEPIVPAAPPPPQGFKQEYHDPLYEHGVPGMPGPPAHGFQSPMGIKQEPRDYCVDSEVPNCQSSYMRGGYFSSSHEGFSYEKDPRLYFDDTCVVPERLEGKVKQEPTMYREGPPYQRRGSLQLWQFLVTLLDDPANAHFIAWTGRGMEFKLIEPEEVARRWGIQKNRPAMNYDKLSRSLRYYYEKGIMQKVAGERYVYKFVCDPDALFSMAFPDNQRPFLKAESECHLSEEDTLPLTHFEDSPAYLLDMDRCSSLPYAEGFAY
# Chain of CRX (O43186 whole entry): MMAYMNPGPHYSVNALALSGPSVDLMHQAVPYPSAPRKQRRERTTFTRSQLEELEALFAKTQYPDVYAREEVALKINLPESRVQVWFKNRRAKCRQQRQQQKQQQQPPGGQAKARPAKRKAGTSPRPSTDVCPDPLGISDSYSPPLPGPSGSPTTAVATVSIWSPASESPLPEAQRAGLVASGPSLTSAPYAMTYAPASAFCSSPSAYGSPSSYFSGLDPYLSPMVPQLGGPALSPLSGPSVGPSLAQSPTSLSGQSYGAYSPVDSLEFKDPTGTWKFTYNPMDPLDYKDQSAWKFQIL
# Chain of ELF4 (Q99607 whole entry): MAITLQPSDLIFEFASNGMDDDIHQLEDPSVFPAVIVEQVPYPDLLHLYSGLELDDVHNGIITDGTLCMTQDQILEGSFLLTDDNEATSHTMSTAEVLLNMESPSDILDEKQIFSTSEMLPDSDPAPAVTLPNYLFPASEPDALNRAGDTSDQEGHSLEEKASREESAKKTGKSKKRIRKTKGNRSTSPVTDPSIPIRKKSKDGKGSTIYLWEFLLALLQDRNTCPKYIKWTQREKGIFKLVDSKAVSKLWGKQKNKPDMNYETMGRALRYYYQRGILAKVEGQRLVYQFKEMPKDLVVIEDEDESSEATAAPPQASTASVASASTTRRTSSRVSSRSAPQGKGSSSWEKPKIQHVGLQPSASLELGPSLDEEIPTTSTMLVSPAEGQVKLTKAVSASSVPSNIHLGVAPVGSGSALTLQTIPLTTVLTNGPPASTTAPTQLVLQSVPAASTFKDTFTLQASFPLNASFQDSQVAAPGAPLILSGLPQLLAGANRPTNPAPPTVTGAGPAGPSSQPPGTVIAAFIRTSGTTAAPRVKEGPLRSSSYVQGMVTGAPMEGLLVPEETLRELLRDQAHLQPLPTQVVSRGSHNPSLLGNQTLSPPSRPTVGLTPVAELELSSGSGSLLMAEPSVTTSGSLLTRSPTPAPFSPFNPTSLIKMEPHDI
# Chain of ELF1 (P32519 whole entry): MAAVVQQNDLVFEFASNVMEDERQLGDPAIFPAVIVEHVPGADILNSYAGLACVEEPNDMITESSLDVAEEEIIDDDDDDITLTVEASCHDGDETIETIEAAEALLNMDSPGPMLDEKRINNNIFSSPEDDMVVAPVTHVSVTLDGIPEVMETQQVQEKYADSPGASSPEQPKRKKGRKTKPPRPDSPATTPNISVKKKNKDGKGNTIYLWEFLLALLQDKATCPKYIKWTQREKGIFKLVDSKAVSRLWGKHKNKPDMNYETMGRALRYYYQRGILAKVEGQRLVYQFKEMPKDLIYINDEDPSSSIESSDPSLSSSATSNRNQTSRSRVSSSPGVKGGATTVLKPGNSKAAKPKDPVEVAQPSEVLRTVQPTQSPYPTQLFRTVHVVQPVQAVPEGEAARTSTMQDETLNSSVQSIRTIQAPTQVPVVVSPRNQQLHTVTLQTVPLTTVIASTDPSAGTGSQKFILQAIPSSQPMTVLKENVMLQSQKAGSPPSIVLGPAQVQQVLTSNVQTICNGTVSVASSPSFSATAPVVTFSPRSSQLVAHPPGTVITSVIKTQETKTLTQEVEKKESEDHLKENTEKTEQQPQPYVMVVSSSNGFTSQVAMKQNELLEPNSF
# Chain of HSF1 (Q00613 whole entry): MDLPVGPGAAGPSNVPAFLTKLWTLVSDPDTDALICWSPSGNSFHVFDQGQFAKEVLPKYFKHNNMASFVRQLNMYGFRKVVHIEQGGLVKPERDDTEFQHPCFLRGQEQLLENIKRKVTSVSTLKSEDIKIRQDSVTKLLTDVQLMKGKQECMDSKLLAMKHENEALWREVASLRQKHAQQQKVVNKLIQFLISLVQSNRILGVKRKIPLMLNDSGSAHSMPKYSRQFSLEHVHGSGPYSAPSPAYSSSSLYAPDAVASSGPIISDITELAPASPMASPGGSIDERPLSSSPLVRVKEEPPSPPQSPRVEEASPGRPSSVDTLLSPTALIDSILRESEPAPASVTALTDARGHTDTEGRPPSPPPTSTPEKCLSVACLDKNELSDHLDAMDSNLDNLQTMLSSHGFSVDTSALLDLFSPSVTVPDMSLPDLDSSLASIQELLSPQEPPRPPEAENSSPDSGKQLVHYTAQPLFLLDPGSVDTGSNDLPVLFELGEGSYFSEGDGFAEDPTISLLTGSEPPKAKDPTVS
sequence,measurement,setting,value
TATAAT,binding signal,FLI1,"1.14 fold enrichment (6-mer frequency, TF over GST control)"
same,binding signal,ELK1,"1.24 fold enrichment (6-mer frequency, TF over GST control)"
same,binding signal,GABPA,"1.12 fold enrichment (6-mer frequency, TF over GST control)"
same,binding signal,ERG,"1.07 fold enrichment (6-mer frequency, TF over GST control)"
same,binding signal,ELF1,"1.18 fold enrichment (6-mer frequency, TF over GST control)"
same,binding signal,EHF,"1.18 fold enrichment (6-mer frequency, TF over GST control)"
same,binding signal,SPI1,"1.15 fold enrichment (6-mer frequency, TF over GST control)"
same,binding signal,SPIB,"1.15 fold enrichment (6-mer frequency, TF over GST control)"
same,binding signal,ELK3,"1.22 fold enrichment (6-mer frequency, TF over GST control)"
same,binding signal,FEV,"1.16 fold enrichment (6-mer frequency, TF over GST control)"
same,binding signal,ETV5,"1.17 fold enrichment (6-mer frequency, TF over GST control)"
same,binding signal,HSF1,"1.82 fold enrichment (6-mer frequency, TF over GST control)"
same,binding signal,SPIC,"1.1 fold enrichment (6-mer frequency, TF over GST control)"
same,binding signal,ELF4,"1.13 fold enrichment (6-mer frequency, TF over GST control)"
same,binding signal,ELK4,"1.25 fold enrichment (6-mer frequency, TF over GST control)"
same,binding signal,ETV2,"1.3 fold enrichment (6-mer frequency, TF over GST control)"
same,binding signal,ELF3,"1.27 fold enrichment (6-mer frequency, TF over GST control)"
same,binding signal,CRX,"2.69 fold enrichment (6-mer frequency, TF over GST control)"
same,binding signal,ETV1,"1.15 fold enrichment (6-mer frequency, TF over GST control)"
